Pf apPOL inh = Pf-apPOL DNA polymerase inhibition; AID 1794808; inhibition, % at 10 µM; actives 0.25% (n = 210,000); Recombinant Pf-apPOL, molecular beacon fluorescence, 1.5 h
mHTT-CaM PPI inh = mHTT-calmodulin interaction abrogation | AlphaScreen His-mHTT/GST-CaM binding, luminescence | inhibition, % at 15 µM | actives 3.6% (n = 190,000)
Of the large screens only hits and unclear results are named; the others gave an inactive call. Shown are actives, neighbours in structure and some others; about 3.5% of the full set was active somewhere. No stated cut-off is given here; in the data, active means inhibition above about 50%; inactive means the rest.

O=C1NC(=O)c2cc(N=Cc3ccc(Cl)cc3)ccc21	none
COc1cc(OC)cc(C(=O)N2CCN(c3cc(-c4cccnc4)[nH]n3)CC2)c1	none
CC(=O)c1ccc(C#CCOC(=O)Nc2ccc(Cl)cc2)s1	none (no result: mHTT-CaM PPI inh)
CC(=O)CC1c2cc(F)ccc2C=C(c2ccsc2)N1c1ccc(C#Cc2cncn2C)cc1 (stereo unspecified)	mHTT-CaM PPI inh 75
Cc1cc(C)nc(SC(C)C(=O)O)n1 (stereo unspecified)	none
CC(=O)Nc1cccc(OCCCNS(=O)(=O)c2cn(C)c(C)n2)c1	none (no result: mHTT-CaM PPI inh)
NCCOc1ccccc1Cc1ccccc1	none
O=S(=O)(c1ccc2c(c1)CCCC2)N1CCC(c2ccncc2)CC1	none
COc1cc(C(=O)N2N=C(c3ccccc3)CC2c2ccc(N(C)C)cc2)cc(OC)c1OC (stereo unspecified)	mHTT-CaM PPI inh 97
O=C(Nc1cccc(-c2ccc(N3CCOCC3)nn2)c1)c1ccc2nsnc2c1	none
CCOCCCNC(=O)c1ccc2c(c1)ncn2-c1cccc(Cl)c1	none
O=C(c1ccc(Cl)cc1)N1CCN(c2ccc(Cl)cc2[N+](=O)[O-])CC1	none
CCOC1=CC(c2ccc(F)cc2)Oc2ccccc21 (stereo unspecified)	none
Cc1nc2c(C(=O)NC3CCCCC3C)cnn2c(C)c1Cc1ccccc1 (stereo unspecified)	none
CCOc1ccc(NC2=CC(=NS(=O)(=O)c3ccc(OC)cc3)c3ccccc3C2=O)cc1	none
CC(C)C(=O)Nc1ccc(C2(C(=O)N3CCCC3)CCCCC2)cc1	none
Cc1ccc(Cn2cc(CCC(=O)NCc3ccccn3)c3ccccc32)cc1	mHTT-CaM PPI inh 78
COc1ccc(CNC(=O)C2(C)Cc3ccccc3C(=O)N2C2CCCCC2)cc1 (stereo unspecified)	none
Clc1ccc(Cn2cnc(Cl)c2Cl)cc1Cl	mHTT-CaM PPI inh 73
Cc1ccc(OCC(=O)Nc2cc(Cl)c(Cl)cc2Cl)cc1C	none
Cc1ccc(-c2cc(O)cc3sc(=O)oc23)cc1C	mHTT-CaM PPI inh 79
CN(C)c1ncncc1N1CCC(C(=O)N2CCCC2)CC1	none
CCOC(=O)COc1ccc2ccc(=O)oc2c1	none
CN(C)c1ccc(C(=O)Nc2cc(-c3ccccn3)no2)cc1	none
O=C(Nc1nc2n(n1)C(c1ccccc1)C=C(c1ccc(Cl)cc1)N2)c1ccco1 (stereo unspecified)	none
CCc1ccc(NC(=O)N2CCC(N3CCN(Cc4ccccc4)C3=O)CC2)cc1	none
COCOCCn1cc(CN2CCS(=O)(=O)N(Cc3ccc(-c4ccccc4)cc3)C(C)C2=O)nn1 (stereo unspecified)	mHTT-CaM PPI inh 58.9
Cc1ccc2nc3c(cc(C(=O)NCc4ccccc4)c(=N)n3Cc3ccco3)c(=O)n2c1	none
Cc1oc2ccc(OCc3cccc(F)c3)cc2c1C(=O)O	Pf apPOL inh 55.8
COc1cc(OC)c(OC)cc1CN1CCN(c2ccccc2OC)CC1	none
Cc1ccc(SCC(=O)Nc2ccc(F)cc2)cc1	none (no result: mHTT-CaM PPI inh)
O=C1N=C(N2CCOCC2)S/C1=C\c1ccccc1	none
O=C(c1cc(-c2ccccc2)nc2ccccc12)N1CCOCC1	none
COc1cc(Cl)c(C)cc1NC(=O)c1cc(S(=O)(=O)N2CCCC2)ccc1F	none
O=C(Nc1ccc(F)c(F)c1)c1ccc(N2CC3CC(C2)c2cccc(=O)n2C3)c([N+](=O)[O-])c1 (stereo unspecified)	none
Cc1ccc(NC2=C(N3CCOCC3)C(=O)c3ccccc3C2=O)cc1	none
O=C(COc1ccc([N+](=O)[O-])cc1)NC(C(=O)O)C(O)c1ccccc1 (stereo unspecified)	none
Cc1c(C(=O)N2CCN(C(=O)Cc3cccs3)CC2)[nH]c2ccccc12	none
CCOc1ccc2c(c1)-c1c(ssc1=S)C(C)(C)N2C	mHTT-CaM PPI inh 97 (no result: Pf apPOL inh)
Cc1ccccc1CNc1ccc2c(c1)OCO2	mHTT-CaM PPI inh 90.9
CN(C)c1ccc(C2CC(c3ccccc3)=NN2C(=O)c2ccc(F)cc2)cc1[N+](=O)[O-] (stereo unspecified)	mHTT-CaM PPI inh 55.0
O=C(CNc1ccccc1-c1nc2ccccc2[nH]c1=O)NCc1ccccc1Cl	none
O=C(Nc1ccccc1)c1ccc(Br)c(S(=O)(=O)NC2CCCCC2)c1	none
CC(C)C1(C)N=C(c2ccc3c(c2)OCO3)CC(c2ccccc2O)N1 (stereo unspecified)	mHTT-CaM PPI inh 64
CCC(Sc1nc2ccccc2o1)C(=O)Nc1nnc(C)s1 (stereo unspecified)	Pf apPOL inh 85
O=C(N=Nc1c(O)[nH]c2ccc(Br)cc12)c1ccco1	Pf apPOL inh 80 (no result: mHTT-CaM PPI inh)
CCCOc1ccc(C(Nc2ccccn2)c2ccc3cccnc3c2O)cc1 (stereo unspecified)	mHTT-CaM PPI inh 97.0
Cc1ccccc1C(=O)c1cn[nH]c1-c1ccccc1O	none

Assay outcomes as filed in PubChem BioAssay.
